“And” between values parts separate entries of the source, which are not always exact repeats. Equal entries are not always repeated. Records with an inconclusive call do not appear. The source made the active and inactive calls. Unless noted, calls follow the shape of the dose curve; as a rule, active = well fitted curve in the direction sought with a large enough effect; inconclusive = small, poorly fitted or top-dose-only effect, or another doubt; inactive = no such curve, though single readings can be large; an effect the other way counts as inactive or inconclusive.
Columns and labels:
[1] = biological target: Estrogen receptor (Homo sapiens) (UniProt P03372); assay: qHTS assay for small molecule agonists of estrogen receptor alpha signaling (AID 588514; calls by dose curve; also: nearly all actives have a fitted effect of over 70% in size; also: potency is read from the fitted curve at half-maximal effect;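 as to activation: 0% = vehicle only and 100% = reference agonist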)
Chain of Estrogen receptor (Homo sapiens) (P03372 whole entry, looked up): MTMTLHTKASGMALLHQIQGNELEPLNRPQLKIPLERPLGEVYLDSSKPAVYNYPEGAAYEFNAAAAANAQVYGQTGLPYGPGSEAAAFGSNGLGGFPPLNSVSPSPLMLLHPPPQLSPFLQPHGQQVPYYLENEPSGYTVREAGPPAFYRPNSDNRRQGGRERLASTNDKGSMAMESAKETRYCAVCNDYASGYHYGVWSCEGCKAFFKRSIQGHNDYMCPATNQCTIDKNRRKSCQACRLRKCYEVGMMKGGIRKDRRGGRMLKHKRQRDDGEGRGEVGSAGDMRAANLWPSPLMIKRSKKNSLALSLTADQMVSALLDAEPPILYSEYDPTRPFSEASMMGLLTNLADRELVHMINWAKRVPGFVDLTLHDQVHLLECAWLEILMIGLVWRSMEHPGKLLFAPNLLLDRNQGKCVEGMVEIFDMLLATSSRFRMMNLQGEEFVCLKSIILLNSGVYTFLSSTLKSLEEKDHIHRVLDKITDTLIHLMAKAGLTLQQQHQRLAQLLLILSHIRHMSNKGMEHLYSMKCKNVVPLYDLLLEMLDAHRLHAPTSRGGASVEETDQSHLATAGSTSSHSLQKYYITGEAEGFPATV
Method in brief: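 ER-alpha-UAS-bla GripTite HEK293 cells, 5000/well in 2% charcoal/dextran-stripped FBS medium, treated with compound titrations 18 h at 37 C. CCF4 beta-lactamase read by fluorescence after 2 h RT; normalised to 20 nM 17-beta-estradiol (100%) and DMSO (0%), Hill fit for EC50 and efficacy.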

[2] = qHTS assay for small molecule antagonists of peroxisome proliferator-activated receptor delta signaling (AID 588535); settings: HEK293T PPARd-UAS-bla, beta-lactamase FRET ratio, 18 h; 460 nm channel;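 also: cells co-treated with a PPAR-delta agonist as stimulator during compound exposure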
Method in brief: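 Antagonist-mode beta-lactamase reporter (GeneBLAzer PPAR-delta-UAS-bla) in HEK293T cells, 2% charcoal/dextran FBS, 4000 cells/well. Compound titrations, 18 h at 37 C; CCF4 ratio read, IC50 and efficacy from Hill fits.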

[3] = biological target: Peroxisome proliferator-activated receptor gamma (Homo sapiens) (UniProt P37231); assay: qHTS assay for small molecule agonists of peroxisome proliferator-activated receptor gamma signaling (AID 588536; active = well fitted curve in the direction sought with a large enough effect in the signal ratio, with a control signal flat, not every such curve was filed as active; the % refers to the signal ratio;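 also: 0% = DMSO basal wells and 100% = rosiglitazone at 2 µM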)
Chain of Peroxisome proliferator-activated receptor gamma (Homo sapiens) (P37231 whole entry, looked up): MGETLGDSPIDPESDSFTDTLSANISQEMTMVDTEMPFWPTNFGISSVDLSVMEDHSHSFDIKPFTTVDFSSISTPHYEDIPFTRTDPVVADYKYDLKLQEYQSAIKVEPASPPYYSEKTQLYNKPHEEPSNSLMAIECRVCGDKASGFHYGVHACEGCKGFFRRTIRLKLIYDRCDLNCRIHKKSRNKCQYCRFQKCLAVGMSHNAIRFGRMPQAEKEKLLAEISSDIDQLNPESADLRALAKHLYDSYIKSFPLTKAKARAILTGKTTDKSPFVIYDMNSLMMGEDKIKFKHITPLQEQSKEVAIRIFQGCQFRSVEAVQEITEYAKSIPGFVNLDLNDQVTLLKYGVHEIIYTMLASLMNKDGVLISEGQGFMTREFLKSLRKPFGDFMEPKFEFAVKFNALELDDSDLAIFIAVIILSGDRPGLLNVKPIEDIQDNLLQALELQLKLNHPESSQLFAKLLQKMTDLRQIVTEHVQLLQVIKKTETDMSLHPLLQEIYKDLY
Method in brief: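 GeneBLAzer PPAR-gamma-UAS-bla HEK293 cells in 1% charcoal/dextran-treated FBS medium were treated 16 h at 37 C with compounds. Beta-lactamase activity was read by CCF4 ratio (460/530 nm). Response was normalized to 2 uM rosiglitazone (100%) and DMSO, then Hill-fitted for EC50 and efficacy.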

[4] = biological target: Vitamin D3 receptor (Homo sapiens) (UniProt P11473); assay: qHTS assay for small molecule agonists of vitamin D receptor signaling (AID 588543; calls by dose curve;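 also: 0% = DMSO basal and 100% = reference agonist control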)
Chain of Vitamin D3 receptor (Homo sapiens) (P11473 whole entry, looked up): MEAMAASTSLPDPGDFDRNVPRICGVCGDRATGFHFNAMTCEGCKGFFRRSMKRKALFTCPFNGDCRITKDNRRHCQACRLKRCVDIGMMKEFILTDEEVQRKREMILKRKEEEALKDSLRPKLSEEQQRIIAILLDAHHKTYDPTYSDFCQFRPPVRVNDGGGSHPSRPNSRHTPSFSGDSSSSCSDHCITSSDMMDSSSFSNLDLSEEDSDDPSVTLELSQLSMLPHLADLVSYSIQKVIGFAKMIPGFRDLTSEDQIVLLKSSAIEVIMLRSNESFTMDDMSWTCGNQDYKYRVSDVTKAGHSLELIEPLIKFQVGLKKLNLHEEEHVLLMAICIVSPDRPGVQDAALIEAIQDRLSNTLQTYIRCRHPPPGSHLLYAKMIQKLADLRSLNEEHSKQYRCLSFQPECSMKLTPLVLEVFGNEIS
Method in brief: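 β-lactamase reporter, VDR-UAS-bla HEK293T, agonist mode. Cells plated 5 h at 37 °C, compound titration 16 h at 37 °C, CCF4 dye 2 h RT, ratio 460/530 nm. Hill fit → EC50, efficacy vs 50 nM 1α,25-(OH)2D3.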

[5] = qHTS assay for small molecule agonists of retinoid X receptor alpha signaling (AID 588544; calls by dose curve;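 as to activation: 0% = DMSO basal wells and 100% = reference agonist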); settings: HEK293T RXRa-UAS-bla, beta-lactamase reporter, 18 h; 530 nm emission
[6] = biological target: Retinoic acid receptor RXR-alpha (Homo sapiens) (UniProt P19793); assay: as above
Chain of Retinoic acid receptor RXR-alpha (Homo sapiens) (P19793 whole entry, looked up): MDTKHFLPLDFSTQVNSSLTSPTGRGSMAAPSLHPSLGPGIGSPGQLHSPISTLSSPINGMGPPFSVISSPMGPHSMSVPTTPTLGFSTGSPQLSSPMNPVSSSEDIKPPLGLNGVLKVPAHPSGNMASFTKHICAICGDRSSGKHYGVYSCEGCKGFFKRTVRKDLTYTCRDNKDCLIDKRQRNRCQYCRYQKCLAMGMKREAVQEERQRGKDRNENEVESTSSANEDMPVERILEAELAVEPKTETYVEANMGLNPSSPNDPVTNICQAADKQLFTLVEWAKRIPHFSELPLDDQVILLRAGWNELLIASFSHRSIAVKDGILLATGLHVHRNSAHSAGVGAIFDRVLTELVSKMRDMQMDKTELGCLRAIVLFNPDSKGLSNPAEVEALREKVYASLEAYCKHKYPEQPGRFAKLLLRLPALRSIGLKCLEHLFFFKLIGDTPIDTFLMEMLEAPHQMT

[7] = biological target: Thyroid hormone receptor beta (Homo sapiens) (UniProt P10828); assay: qHTS assay for small molecule agonists of thyroid hormone receptor beta signaling (AID 588545; calls by dose curve;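 also: 0% = DMSO only and 100% = 10 nM T3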)
Chain of Thyroid hormone receptor beta (Homo sapiens) (P10828 whole entry, looked up): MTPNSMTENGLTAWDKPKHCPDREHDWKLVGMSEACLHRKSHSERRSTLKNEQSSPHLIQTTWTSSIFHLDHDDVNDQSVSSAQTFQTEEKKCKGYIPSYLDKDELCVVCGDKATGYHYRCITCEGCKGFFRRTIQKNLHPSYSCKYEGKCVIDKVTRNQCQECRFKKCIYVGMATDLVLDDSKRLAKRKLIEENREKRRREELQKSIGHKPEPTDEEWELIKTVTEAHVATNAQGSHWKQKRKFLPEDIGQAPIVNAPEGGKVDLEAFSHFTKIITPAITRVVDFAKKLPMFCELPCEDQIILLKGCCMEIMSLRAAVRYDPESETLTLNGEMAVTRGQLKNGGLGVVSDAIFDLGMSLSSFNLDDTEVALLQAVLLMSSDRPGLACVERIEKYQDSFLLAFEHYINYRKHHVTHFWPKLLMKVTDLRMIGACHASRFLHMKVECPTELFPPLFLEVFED
Method in brief: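 Compounds were tested as agonists in TR-UAS-bla-GripTite HEK 293 cells. After 18 hrs at 37 C, CCF4 substrate was added and fluorescence read after 2 hrs at room temperature.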

[8] = qHTS assay for small molecule antagonists of retinoid X receptor alpha signaling (AID 588546; active = well fitted inhibition curve with a large enough effect in the signal ratio, with a control signal flat, not every such curve was filed as active; the % refers to the signal ratio; also: potency is read from the fitted curve at half-maximal effect;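 as to max response: cells stimulated with 9-cis-retinoic acid as agonist; % is scaled to controls: 0 for no effect and ±100 for the full control effect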); settings: HEK293T RXRa-UAS-bla, beta-lactamase ratio, antagonist mode; measured here: W530 green channel, cytotoxicity proxy
Method in brief: (§1)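 Beta-lactamase reporter inhibition, read as CCF4 fluorescence ratio (ex 405, em 460/530 nm) after 2 h at RT. HEK293T UAS-bla cells, 2500/well, were stimulated with 9-cis-RA at 500 or 100 nM final alongside test compound for 18 h at 37 C.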

[9] = biological target: Retinoic acid receptor RXR-alpha (Homo sapiens) (UniProt P19793); assay: as above; settings: HEK293T RXRa-UAS-bla, beta-lactamase ratio, antagonist mode
Method in brief: as §1

[10] = qHTS assay for environmental chemicals that activate the Aryl hydrocarbon Receptor (AhR) signaling pathway (AID 651777); settings: 1A2-DRE human hepatoma cells, luciferase, 24 h; activation: stronger effect = higher value; also: % of control where 0% means no effect; nearly all actives have a fitted effect of over 15% in size
Method in brief: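 Reporter gene assay: hepatoma cells with DRE/CYP1A2-luciferase, 24 hr compound incubation at 37 C, 5% CO2, luminescence after One-Glo (30 min, RT).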

[11] = biological target: Peroxisome proliferator-activated receptor alpha (Homo sapiens) (UniProt Q07869); assay: qHTS assay for small molecule agonists of the peroxisome proliferator-activated receptor alpha (PPARalpha) signaling pathway (AID 651778); settings: PathHunter PPARalpha complementation, chemiluminescence, 6 h; max response: stronger effect = higher value; also: % of control where 0% means no effect
Chain of Peroxisome proliferator-activated receptor alpha (Homo sapiens) (Q07869 whole entry, looked up, the tested form may be a part): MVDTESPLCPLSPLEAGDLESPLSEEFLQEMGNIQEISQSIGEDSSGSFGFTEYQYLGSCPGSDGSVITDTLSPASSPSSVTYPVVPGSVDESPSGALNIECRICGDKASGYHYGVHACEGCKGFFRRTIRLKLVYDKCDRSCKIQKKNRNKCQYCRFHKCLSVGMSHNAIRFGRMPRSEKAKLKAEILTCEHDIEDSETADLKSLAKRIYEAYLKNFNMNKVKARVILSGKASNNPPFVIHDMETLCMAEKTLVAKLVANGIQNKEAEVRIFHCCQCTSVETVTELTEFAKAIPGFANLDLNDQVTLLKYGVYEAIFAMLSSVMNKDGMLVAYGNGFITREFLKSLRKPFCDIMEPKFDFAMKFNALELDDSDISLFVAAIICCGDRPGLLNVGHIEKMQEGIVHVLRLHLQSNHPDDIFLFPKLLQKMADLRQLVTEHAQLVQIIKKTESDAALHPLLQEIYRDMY
Method in brief: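 Enzyme-fragment complementation assay in which ligand-bound PPARalpha translocates and forms an active enzyme that generates chemiluminescence. Cells were plated overnight, exposed to compound for 6 hr at 37 C, and then given detection reagent for 60 min at room temperature.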

[12] = qHTS assay for small molecule agonists of the antioxidant response element (ARE) signaling pathway measured by Nrf2-dependant transcriptional activity - cell viability counter screen (AID 720653; active = well fitted curve in the direction sought with a large enough effect in the repeat runs; an effect the other way counts as inactive or inconclusive; also: % is scaled to controls: 0 for no effect and ±100 for the full control effect); settings: ARE-bla HepG2 viability, CellTiter-Glo ATP luminescence, 16 h; max response: stronger effect = lower value
Method in brief: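 ARE-bla HepG2 cells treated with compounds for 16 h at 37C; this counter screen measures viability as intracellular ATP by CellTiter-Glo luminescence after 30 min at room temperature.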

[13] = qHTS assay for cell viability of HEK293 cells (AID 743288); settings: ATP luminescence (CellTiter-Glo), 18 h; max response: stronger effect = lower value; also: % is scaled to controls: 0 for no effect and ±100 for the full control effect; nearly all actives have a fitted effect of over 50% in size
Method in brief: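 Environmental chemicals tested in qHTS format against parental HEK293 cells; 18 h treatment, 37 C; read-out ATP luminescence (CellTiter-Glo), 30 min RT development.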

[14] = qHTS assay for cell viability of the p53RE-bla HCT-116 cell line (AID 743292); also: nearly all actives have a fitted effect of over 55% in size; also: potency is read from the fitted curve at half-maximal effect
Method in brief: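 ATP-based luminescence, 16 h compound exposure at 37 C, p53RE-bla HCT-116 cells at 4,000/well.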

[15] = biological target: Nuclear receptor subfamily 1 group I member 2 (Rattus norvegicus) (UniProt Q9R1A7); assay: qHTS assay for small molecule activators of the rat pregnane X receptor (rPXR) signaling pathway (AID 651751; call rule not given here; also: 0% is about no effect); settings: rPXR reporter cells, luciferase (One-Glo), 24 h
Chain of Nuclear receptor subfamily 1 group I member 2 (Rattus norvegicus) (Q9R1A7 whole entry, looked up): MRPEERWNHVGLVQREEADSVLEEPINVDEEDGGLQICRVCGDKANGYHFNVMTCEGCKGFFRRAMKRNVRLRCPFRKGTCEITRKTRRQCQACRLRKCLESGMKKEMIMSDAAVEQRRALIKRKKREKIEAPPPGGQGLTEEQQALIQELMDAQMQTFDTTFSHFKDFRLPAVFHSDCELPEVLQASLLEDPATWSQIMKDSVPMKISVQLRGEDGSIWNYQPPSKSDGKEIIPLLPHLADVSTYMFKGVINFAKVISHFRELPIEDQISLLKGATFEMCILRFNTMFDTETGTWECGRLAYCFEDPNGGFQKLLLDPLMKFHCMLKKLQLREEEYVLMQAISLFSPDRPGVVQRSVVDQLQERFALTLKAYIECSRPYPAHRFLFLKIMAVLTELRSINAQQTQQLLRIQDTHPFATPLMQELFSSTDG

[16] = biological target: Glucocorticoid receptor (Homo sapiens) (UniProt P04150); assay: qHTS assay for small molecule agonists of glucocorticoid receptor signaling (AID 588532; active = well fitted curve in the direction sought with a large enough effect in the signal ratio, with a control signal flat; the % refers to the signal ratio;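 also: 100% = dexamethasone at 0.1 µM and 0% = DMSO only wells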); settings: HeLa MMTV-bla, beta-lactamase ratio, agonist, 18 h; stronger effect = higher value; percent of dexamethasone control, DMSO zero
Chain of Glucocorticoid receptor (Homo sapiens) (P04150 whole entry, looked up): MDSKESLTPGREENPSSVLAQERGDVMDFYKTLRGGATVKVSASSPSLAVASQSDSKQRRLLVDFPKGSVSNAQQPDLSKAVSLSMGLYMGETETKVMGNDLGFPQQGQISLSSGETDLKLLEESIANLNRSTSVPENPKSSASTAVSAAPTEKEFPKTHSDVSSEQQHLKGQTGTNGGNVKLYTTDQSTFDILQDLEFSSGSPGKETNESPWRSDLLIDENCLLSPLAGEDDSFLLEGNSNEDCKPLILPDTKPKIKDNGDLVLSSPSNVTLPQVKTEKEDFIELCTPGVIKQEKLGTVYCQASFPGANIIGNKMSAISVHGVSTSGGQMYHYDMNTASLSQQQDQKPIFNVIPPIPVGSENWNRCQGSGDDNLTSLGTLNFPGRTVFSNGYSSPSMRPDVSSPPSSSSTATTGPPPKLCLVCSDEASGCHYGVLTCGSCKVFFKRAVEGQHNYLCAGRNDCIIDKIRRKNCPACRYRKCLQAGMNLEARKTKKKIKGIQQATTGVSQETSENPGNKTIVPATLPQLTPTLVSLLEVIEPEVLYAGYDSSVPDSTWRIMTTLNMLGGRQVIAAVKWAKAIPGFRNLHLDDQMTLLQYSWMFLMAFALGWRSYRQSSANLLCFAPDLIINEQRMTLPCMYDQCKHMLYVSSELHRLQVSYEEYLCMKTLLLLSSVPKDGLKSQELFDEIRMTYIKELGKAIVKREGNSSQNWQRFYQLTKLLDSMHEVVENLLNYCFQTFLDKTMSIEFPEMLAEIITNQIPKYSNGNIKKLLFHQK
Method in brief: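 MMTV-bla HeLa beta-lactamase reporter cells in 1% charcoal/dextran FBS medium, compounds up to 92 uM for 18 h at 37 C, CCF4 readout; normalized to 0.1 uM dexamethasone (100%), EC50 and efficacy from Hill fits.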

[17] = biological target: Glucocorticoid receptor (Homo sapiens) (UniProt P04150); assay: qHTS assay for small molecule antagonists of glucocorticoid receptor signaling (AID 588533; active = well fitted inhibition curve with a large enough effect in the signal ratio, with a control signal flat, not every such curve was filed as active; the % refers to the signal ratio;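 also: cells stimulated with 2 nM dexamethasone as agonist; % is scaled to controls: 0 for no effect and ±100 for the full control effect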)
Method in brief: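 Antagonist-mode qHTS: compound titrations added to GRE-bla HeLa cells, then dexamethasone 2 nM final; 18 h, 37 C. CCF4 FRET fluorescence normalized to dexamethasone and DMSO; IC50 from Hill fit.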

[18] = biological target: Thyroid hormone receptor beta (Homo sapiens) (UniProt P10828); assay: qHTS assay for small molecule antagonists of thyroid hormone receptor beta signaling (AID 588547; active = well fitted inhibition curve with a large enough effect in the signal ratio, with a control signal flat, not every such curve was filed as active; the % refers to the signal ratio;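 also: cells stimulated with 0.4 nM T3 agonist during compound exposure; series mostly up to about 77 µM; % is scaled to controls: 0 for no effect and ±100 for the full control effect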); settings: TR-UAS-bla HEK293, beta-lactamase ratio, antagonist mode, 18 h
Method in brief: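 TR-UAS-bla GripTite HEK293 cells in 2% charcoal/dextran FBS medium; compounds 0.59 nM to 92 uM with T3 at 0.4nM final, 18 h at 37 C. Beta-lactamase read by CCF4 fluorescence (460/530 nm); Hill fits gave IC50 and efficacy.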

[19] = qHTS assay for small molecule agonists of the antioxidant response element (ARE) signaling pathway measured by Nrf2-dependant transcriptional activity (AID 720636; active = well fitted curve in the direction sought with a large enough effect in the repeat runs; an effect the other way counts as inactive or inconclusive;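 also: HepG2 cells with an ARE-driven luciferase reporter; % of control where 0% means no effect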)
Method in brief: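 Nrf2-dependent transcription is measured in ARE-luc HepG2 cells: compound is applied for 16 hr at 37 C after a 6 hr attachment period, and luciferase activity is quantified by luminescence using ONE-Glo.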

[20] = qHTS assay for small molecule activators of the human pregnane X receptor (PXR) signaling pathway (AID 720659; call rule not given here; also: 0% is about no effect)

O=c1n(CCO)c(=O)n(CCO)c(=O)n1CCO
3.67%: max response [2]
-6.53%: max response [8]
-13.7%: max response [5]
inactive: Potency [1] | outcome [3] | outcome [4] | Potency [6] | Potency [7] | max response [9] 2.33% | activation [10] 0.674% | max response [11] 0.0492% | max response [12] -11.6% | max response [13] -6.36% | Potency [14] | max response [15] -0.84%

CCCCOC(=O)[C@@H](C)Oc1ccc(Oc2ccc(C(F)(F)F)cn2)cc1
inactive: Potency [1] | activation [16] -9.59% | Potency [17] | outcome [3] | outcome [4] | Potency [6] | Potency [7] | max response [9] 9.28% and -16% | activity change % (negative = inhibition) [18] 6.28% and 7.31% | activation [10] -0.836% and 0.498% | max response [11] -0.0053% and -0.638% | Potency [19] | max response [12] -10.9% and -13.9% | max response [13] -10% and -13.5% | Potency [14] | max response [15] -5.37% and -2.58%
-5.61% and -1.04%: max response [8]
35.2% and 48.6%: max response [2]
-3.89% and -1%: max response [5]

C=C(C)C(=O)OCCCCCCCCCCCC
-6.86%: max response [8]
-35.9%: max response [2]
-11.6%: max response [5]
inactive: Potency [1] | activation [16] -1.63% | Potency [17] | outcome [3] | Potency [6] | Potency [7] | max response [9] 6.49% | activity change % (negative = inhibition) [18] 0.53% | activation [10] 1.15% | max response [11] -1.38% | Potency [19] | max response [12] 11.2% | max response [13] -6.64% | Potency [14] | max response [15] 1.96% | outcome [20]

CC(C)(C)c1cccc(C(C)(C)C)c1O
-24.3%: max response [2]
-8.93%: max response [5]
-10.7%: max response [8]
inactive: Potency [1] | activation [16] -7.64% | Potency [17] | Potency [6] | max response [9] -0.1% | activity change % (negative = inhibition) [18] 16.3% | activation [10] 0.241% | max response [11] -2.21% | Potency [19] | max response [12] -3.7% | max response [13] 0.51% | Potency [14] | max response [15] 0.577% | outcome [20]

CC(C)c1ccc(C(C)C)cc1
-15.9%: max response [8]
-15.2%: max response [5]
inactive: Potency [1] | activation [16] 1.07% | Potency [17] | outcome [3] | outcome [4] | Potency [6] | Potency [7] | max response [9] 9.54% | activation [10] 0.903% | max response [11] -2.48% | Potency [19] | max response [12] 2.58% | max response [13] 4.22% | Potency [14] | max response [15] -0.628% | outcome [20]

Cc1ccc(S(=O)(=O)N=C=O)cc1
inactive: Potency [1] | activation [16] 20.2% | Potency [17] | outcome [3] | outcome [4] | Potency [6] | Potency [7] | max response [9] 12.7% | activity change % (negative = inhibition) [18] 8.97% | activation [10] -0.31% | max response [11] -0.858% | max response [12] -7.8% | max response [13] -6.04% | Potency [14] | max response [15] -1.2% | outcome [20]
15.4%: max response [5]
-8.47%: max response [8]
5.8%: max response [2]

Cn1c(=O)[nH]c(=O)n(C2CCCCC2)c1=O
inactive: Potency [1] | activation [16] 12.5% | Potency [17] | outcome [4] | Potency [6] | Potency [7] | max response [9] 5.47% | activity change % (negative = inhibition) [18] 4.13% | activation [10] -1.1% | Potency [19] | max response [12] -9.94% | max response [13] -7.06% | Potency [14] | max response [15] 1.25% | outcome [20]
-9.26%: max response [8]
-3.38%: max response [5]

COc1nc(C)nc(NC(=O)NS(=O)(=O)c2ccccc2OCCCl)n1
11.2%: max response [8]
-8.8%: max response [2]
inactive: Potency [1] | activation [16] -18.5% | Potency [17] | outcome [3] | outcome [4] | Potency [7] | max response [9] 20.3% | activity change % (negative = inhibition) [18] 1.88% | activation [10] 2.11% | max response [11] 1.06% | Potency [19] | max response [12] 14.8% | max response [13] 6.67% | max response [15] 5.75% | outcome [20]

O=C(O)CN(CCCN(CC(=O)O)CC(=O)O)CC(=O)O
-16.9%: max response [5]
active: Potency [1] 8.91 µM
-69.3%: max response [2]
inactive: activation [16] 16.2% | outcome [4] | Potency [6] | Potency [7] | activation [10] 0.0297% | max response [11] 0.851% | Potency [19] | max response [12] -7.74% | max response [13] -11% | Potency [14] | max response [15] -5.79% | outcome [20]

C[Si]1(C)O[Si](C)(C)O[Si](C)(C)O[Si](C)(C)O1
1.41%: max response [8]
8.31%: max response [2]
inactive: Potency [1] | outcome [4] | max response [9] 6.05% | activity change % (negative = inhibition) [18] 11% | activation [10] -0.142% | max response [11] -0.153% | Potency [19] | max response [12] 2.58% | max response [13] 0.965% | Potency [14] | max response [15] 3.43% | outcome [20]

CCCCCCCCCC[N+](C)(C)Cc1ccccc1
16%: max response [8]
inactive: activation [16] -4.12% | Potency [17] | outcome [3] | Potency [7] | max response [11] 7.43% | max response [12] -23% | max response [15] -4.11% | outcome [20]
active: Potency [1] 1.12 µM | Potency [9] 35.5 µM

CCCN(CCC)c1c([N+](=O)[O-])cc(C(F)(F)F)c(N)c1[N+](=O)[O-]
active: Potency [14] 50.1 µM
inactive: Potency [1] | activation [16] -4.44% | outcome [4] | max response [9] -37.1% | activation [10] 2.99% | Potency [19] | max response [12] -7.36% | max response [13] -20.5%
-8.88%: max response [8]

Reference: PubChem BioAssay (NCATS)
